Compounds with a hit are over-represented: about 11% of the library has one in this group of screens.
HPGD block – HPGD (human) dehydrogenase inhibition. P15428. purified HPGD, NADH fluorescence kinetic, PGE2 substrate. Potency, µM, inactives show at the top dose activity change, negative = inhibition, most hits filed as inhibitors. actives 4.3% (n = 150,000). AID 894; note: potency is the fitted concentration of half-maximal effect
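NADH formation kinetics: reaction with 30 uM PGE2 and 1 mM NAD+ (final), 20 nM enzyme, Tris-HCl pH 8 with Tween 20, after 15 min compound preincubation at room temperature. Fluorescence change, last versus first of five reads.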
ALDH1A1 inh – ALDH1A1 (human) enzyme inhibition. Purified ALDH1A1, NADH fluorescence, propionaldehyde substrate. Potency, µM (titrated, usually from 75.3 µM), for inactives: at the top dose activity, negative = inhibition, hits mostly inhibitors. P00352. actives 7.3% (n = 220,000). AID 1030;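 note: potency is the fitted concentration of half-maximal effect; plate controls were no enzyme wells and a reference inhibitor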
KDM4E inh – blocks human JMJD2E demethylase activity; B2RXH2; JMJD2E catalytic domain, FDH-coupled NADH fluorescence (FDH is formaldehyde dehydrogenase); Potency, µM (top dose mostly 57.1 µM), for the others: top-dose activity change, negative = inhibition, actives largely listed as inhibitors; actives 1.6% (n = 230,000);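 note: potency is the fitted concentration of half-maximal effect; 0% = wells with enzyme and -100% = buffer wells without enzyme; nearly all actives have a fitted effect of over 50% in size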
Target sequence (B2RXH2 1-337 limits assumed): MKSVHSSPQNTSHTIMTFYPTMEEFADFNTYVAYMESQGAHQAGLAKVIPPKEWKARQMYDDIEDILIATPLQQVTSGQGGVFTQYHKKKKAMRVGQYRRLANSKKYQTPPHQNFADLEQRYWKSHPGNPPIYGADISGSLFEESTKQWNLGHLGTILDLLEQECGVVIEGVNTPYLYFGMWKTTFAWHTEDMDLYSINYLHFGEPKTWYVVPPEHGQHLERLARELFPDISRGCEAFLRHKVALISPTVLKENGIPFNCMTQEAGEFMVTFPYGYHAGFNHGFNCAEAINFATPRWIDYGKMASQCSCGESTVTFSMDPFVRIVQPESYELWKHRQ
PNC assembly inh – inhibitors of perinucleolar compartment assembly | PC3M PTB-GFP, PNC prevalence imaging, 16 h; hits give low values | activity change (PNC), negative = inhibition, % at 10 µM | actives 3.1% (n = 140,000) | AID 2417;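 active = readout at or below -70, meaning at least 70% loss of cells showing the perinucleolar compartment, a nuclear body marking cancer cells; inconclusive = readout between -30 and a set limit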;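 note: plate controls were DMSO wells for no effect and camptothecin positive control wells for full effect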
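PC3M cells stably expressing PTB-GFP, 750–1000 cells/well, treated 16 h at 37 °C with compound (23 nl of library stock), in duplicate. After paraformaldehyde fixation and Hoechst stain, imaged at 20x; PNC prevalence scored by image analysis.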
Numbers without * were called inactive; [ ] = dose if it differs, or a comment. Unless noted, calls come from the whole dose curve; as a rule, active = well fitted inhibition curve with a large enough effect (not every such curve was filed as active); inconclusive = small, poorly fitted or top-dose-only effect, or another doubt; inactive = no such curve, though single readings can be large or run the other way. Unless noted, % is set by controls: 0 for no effect and ±100 for the full control effect.

CC/C(=N/Nc1ccc(Cl)cc1)c1cnnc(SC)n1 was read as HPGD block -11%, ALDH1A1 inh 10µM*, KDM4E inh -3% and PNC assembly inh 100.
COC(=O)c1cccc(NC(=O)NC23CC4CC(CC(C4)C2)C3)c1 was read as HPGD block inconclusive, ALDH1A1 inh 32µM*, KDM4E inh -24% and PNC assembly inh inconclusive.
O=C(NCCOCCOCCNC(=O)c1ccccc1)c1ccccc1 was read as ALDH1A1 inh -11% and KDM4E inh 16%.
`CCOC(=O)C1CCCN(C(=O)c2sc3nc(-c4ccc(F)cc4)cn3c2C)C1` (configuration not stated) gave HPGD block -44%, ALDH1A1 inh 10µM*, KDM4E inh -4% and PNC assembly inh -2.
CC1=CC[C@@]2(CO)COC(c3ccccc3O)C1C2 (some centres not stated) was read as HPGD block 0%, ALDH1A1 inh inconclusive and KDM4E inh 0%.
`Cc1cc(C)c2c(C)c(C(=O)NCc3ccncc3)oc2c1` gave HPGD block -24%, ALDH1A1 inh 1%, KDM4E inh -11% and PNC assembly inh -100*.
`CCOC(=O)/C(C)=N/NC(C)=O` gave HPGD block -3%, ALDH1A1 inh -1% and KDM4E inh 2%.
For CCN(CC)S(=O)(=O)c1ccc(N2CCOCC2)c(NC(=O)Cc2ccccc2F)c1 the results were HPGD block -6%, ALDH1A1 inh inconclusive, KDM4E inh 5% and PNC assembly inh 60.
For O=S(=O)(c1cccc(C(F)(F)F)c1)N1c2ccccc2-n2cccc2[C@H]1c1cccnc1 the results were HPGD block -24% and ALDH1A1 inh -4%[13.5 µM].
`COc1ccc2nc(NC(=O)CSc3nccc(C)n3)sc2c1` gave HPGD block -23%, ALDH1A1 inh 4%, KDM4E inh 3% and PNC assembly inh 13.
`O=C(Oc1c(CN2CCOCC2)cc(Cl)c2cccnc12)c1ccccc1Cl` gave ALDH1A1 inh 7% and KDM4E inh inconclusive.
Cc1cc(C)c2[nH]c(=O)c(CN(Cc3ccco3)C(=O)c3cccs3)cc2c1 was read as HPGD block inconclusive, ALDH1A1 inh 18µM*, KDM4E inh inconclusive and PNC assembly inh -20.
`CC(C)=NO[C@@H](C)c1cc(-c2c(C)cc(C)cc2C)no1` gave ALDH1A1 inh 12%[13.5 µM].
CCC(N)(C(=O)O)c1ccc(C(=O)O)cc1 (configuration not stated) was read as ALDH1A1 inh 2%.
COc1ccc(Cc2nnc(NC(=O)C3CCCO3)s2)cc1 (configuration not stated) was read as HPGD block -18%, ALDH1A1 inh inconclusive, KDM4E inh 1% and PNC assembly inh -123*.
CCS(=O)(=O)N1CCN(c2ccc([N+](=O)[O-])c(N3CCOCC3)c2)CC1 was read as HPGD block inconclusive, ALDH1A1 inh -2%, KDM4E inh 2% and PNC assembly inh -9.
CCOc1cc(NC2CS(=O)(=O)CC2O)c(OCC)cc1NC(=O)c1ccccc1 (configuration not stated) was read as HPGD block -13%, ALDH1A1 inh 13µM*, KDM4E inh 4% and PNC assembly inh 78.
For CN(C)/N=C/C=C1\CC/C(=C\c2ccc(Br)cc2)C1=O the results were HPGD block -13%, ALDH1A1 inh -4%, KDM4E inh 9% and PNC assembly inh 20.
For N/N=C(/Cc1nc2ccccc2[nH]1)c1ccc([N+](=O)[O-])cc1 the results were ALDH1A1 inh inconclusive and KDM4E inh -15%.
Screening Cc1cc2nc(C3CCN(CC4COc5ccccc5O4)CC3)[nH]c2cc1C (configuration not stated) returned HPGD block -3%, ALDH1A1 inh -12%, KDM4E inh 0% and PNC assembly inh -82*.
O=C(O)c1cccc(NCc2ccncc2)c1 was read as HPGD block -26%, ALDH1A1 inh inconclusive, KDM4E inh inconclusive and PNC assembly inh -81*.
`COc1ccc(OC)c(Cc2nnc(CCC(=O)NC3C4CC5CC(C4)CC3C5)o2)c1` (configuration not stated) gave ALDH1A1 inh inconclusive and KDM4E inh -3%.
`Cc1ccc(C(=O)c2nocc2C(=O)c2cccs2)cc1` gave HPGD block 22µM*, ALDH1A1 inh 3.2µM*, KDM4E inh inconclusive and PNC assembly inh -20.
